PubChem BioAssay AID720513 (Broad Institute, 2013)
Out of some 2,100 compounds screened, about 480 (23%) were called active. About 5% were inconclusive and are not listed.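 Rule for the calls: active = fitted curve reaches 40% activation at or below the top valid concentration, in every replicate test; inconclusive = replicate tests disagree on the call; inactive = the rest, including activity in the opposite direction.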 The list is a sample of the results. Potency and affinity values are given separately.

test: PGC1a acetylation increase, cellular AlphaLISA – cell-based, cherry-picked samples, set 6, dose response (AID 720513); conditions: U2OS PGC1a acetylation AlphaLISA, overnight, 0 = neutral, -100 = inhibitor control; series mostly up to 19.5 µM; activation (acetylation increase): at the top concentration;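 note: cells made to overexpress flag tagged PGC1a plus GCN5 acetyltransferase by viral infection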

Activation (acetylation increase), inactive:
Cc1noc(C)c1NC(=O)N[C@H]1C=C[C@H](CC(=O)NCc2ccc(Cl)c(Cl)c2)O[C@H]1CO -0.434%
CN1C(=O)c2ccccc2C(C(=O)O)C1c1cccc([N+](=O)[O-])c1 (stereo not drawn) 2.58%
CCOC(=O)C1(Cc2cccc(F)c2)CCN(Cc2c(C)nn(CC)c2C)CC1 -4.38%
CCOC(=O)C1(Cc2cccc(F)c2)CCN(Cc2ccc(COC)o2)CC1 22.6%
C[C@@H]1CN([C@@H](C)CO)C(=O)Cc2cc(NC(=O)CCC(F)(F)F)ccc2O[C@H]1CN(C)S(C)(=O)=O 11.5%
Cn1nnnc1Sc1ncnc2scc(-c3ccc[nH]3)c12 -86.7%
Oc1ccc2ccccc2c1CN1CCCCC1 25.1%
Cn1c(CCN2CCCCC2)nc2cc(NS(=O)(=O)c3ccccc3)ccc21 4.86%
Cn1c(O)c(C(C#N)=C2N=c3ccccc3=N2)c2ccccc21 30% [at 10 µM]
O=C(C[C@H]1CC[C@@H]2[C@H](COC[C@@H](O)CN2S(=O)(=O)c2ccc(F)cc2)O1)NCCN1CCCCC1 14.2%
O=c1oc(-c2ccccc2)cc(Cl)c1Cl -106%
Cc1noc(C)c1C(=O)Nc1nc(-c2cc(F)ccc2F)cs1 12.2%
CN(C)Cc1csc(NC(=O)Nc2ccccc2-c2ccccc2)n1 33%
CC(C)NC(=O)NCC[C@@H]1CC[C@H](NS(=O)(=O)c2ccc(-c3ccccc3)cc2)[C@@H](CO)O1 17%
COC(=O)c1cc(Cl)c(NS(=O)(=O)c2ccccc2)cc1OC -19.9%
COc1ccccc1NC(=O)CCC(=O)Nc1ccccc1OC 10.1%
CCn1c(=O)c2c(cnn2C)c2ccccc21 -24.2%
COc1ccc(-c2nc(C#N)c(NCc3ccco3)o2)cc1 4.47%
CCOc1ccc(Nc2ncnc3ccc([N+](=O)[O-])cc23)cc1 -15.2%
CCCNC(=O)c1nnsc1S(=O)(=O)c1ccc(Cl)cc1 -89.4%
Cc1cc(C)c2c(=O)[nH]n(C3CCCCCC3)c2n1 5.32%
O=C(C[C@H]1C[C@@H]2c3cc(NS(=O)(=O)c4ccc(F)cc4)ccc3O[C@@H]2[C@@H](CO)O1)N1CCc2ccccc2C1 -62.7%
O=C(C(Br)=Cc1ccccc1)c1ccccc1 -73.6%
O=C(C1CC1)N1C[C@@H]2N[C@H](C1)C2c1ccc(/C=C/c2ccccc2)cc1 (stereo partly drawn) -16.1%
Cc1ccc(C(=O)OCN2C(=O)c3ccccc3C2=O)o1 -4.58%
CCCCC1C(=O)N(c2ccccc2)N(c2ccc(O)cc2)C1=O (stereo not drawn) -78.9%
O=C(Nc1nc2cc3c(cc2s1)OCCO3)c1ccncc1 6.43%
C[C@@H]1CN([C@@H](C)CO)C(=O)c2cc(NS(=O)(=O)c3ccc(F)cc3)ccc2O[C@@H]1CN(C)S(=O)(=O)c1ccc(Cl)cc1 2.96%
